Measurements reported in PubChem BioAssay (NCI).
Compounds without any hit were thinned out: in the full panel of roughly 83,000, 20% have a hit.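 Interpretation: 100, growth as untreated; towards 0, rising growth inhibition; 0, no net growth; 0 to -100, cell death. Compounds scoring below 10 were considered active.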 Unmarked numbers belong to inactive results. Active and inactive are the calls of the source.

tested on: OVCAR-3 ovarian; test: NCI-60 one-dose screen, 48 h (100 = growth as untreated, 0 = no growth, -100 = all killed); settings: 10 µM unless noted

Going from `C/C(=N\Nc1ccc(Cl)cn1)c1ccc2ccccc2n1` to `CCOC(=O)c1ccc2n1CCCc1cnc(NC(C)=O)nc1-2`, the growth rises from 18.2% to 107%.

`COC(=O)c1ccc2[nH]c(O)c(C(=Nc3ccc(N(C)C(=O)CN4CCN(C)CC4)cc3)c3ccc(C)cc3)c2c1` was tested, and the growth was -60.2% (active).

tested on: HS 578T breast; test: as above; settings: 10 µM unless noted

First: Brc1ccc(-c2nc3ccccc3s2)cc1
Second: NC(=O)c1c(Nc2ccccc2)nn2cc(-c3nc4ccccc4s3)c(N)nc12
The growth of the first is lower: 89.6% for the first, 93.3% for the second.

Going from `c1cc[c]([Bi]([c]2ccccc2)[c]2ccccc2)cc1` to `Clc1ccc(N/N=C(/c2ccccc2)c2ccccn2)nc1`, the growth falls from 100% to 80.6%.

Compared with `O=C1/C(=N\c2cc(=O)[nH]n2S(=O)(=O)c2ccccc2)Nc2ccccc21`, `CCOC(=O)C1=C(c2ccccc2)NC(=O)NC1CN1C(=O)c2ccccc2C1=O` (stereo unspecified) is higher in growth: 91% for the first, 105% for the second.

Compared with `COc1ccc(/C=C/C(=O)/C=C/c2cc3ccccc3[nH]c2=O)cc1`, `CC(=O)Nc1ccc(C(=O)/C=C/c2ccc(N(C)C)cc2)cc1` is lower in growth: 102% for the first, 101% for the second.

Compared with `COC1(OC)N=C(N)C2(C#N)C3(C(=O)Nc4ccccc43)C12C#N` (stereo unspecified), `COc1cc(-c2nc3c(c(C)nc4c3nnn4-c3ccccc3)c(=O)o2)cc(OC)c1OC` is higher in growth: 67.2% for the first, 103% for the second.

Compared with `C/C=C/C/C=C/[C@H](C)C[C@H](O)[C@@H]1C[C@@H]2O[C@H]2/C=C/[C@H](O)[C@@H](O)/C=C/C[C@H](C)CC(=O)O1`, `CCOC(=O)c1ccc2n1CCCc1cnc(NC(C)=O)nc1-2` is higher in growth: 11% for the first, 99.6% for the second.

Compared with `CCC(C)C1NC(=O)C(CC(C)C)NC(=O)C(C)NC(=O)C(C(C)C)NC(=O)C(CCCCN)NC(=O)C(CC(C)C)NC(=O)C(C(C)C)NC(=O)[C@H](C)NC(=O)C(C(C)CC)NC(=O)C(CCCN=C(N)N)NC(=O)C(CCCCN)NC(=O)C(CCCN=C(N)N)NC(=O)C(CCCCN)NC(=O)C([C@H](C)CC)NC(=O)C(CCCCN)NC1=O` (stereo partly specified), `CCCCN(CCCC)CCCNc1c2c(nc3ccc(Cl)cc13)CCCC2` is higher in growth: 38.9% for the first, 104% for the second.

First: COc1ccc(-c2nc(SCC(C)C)nc(Nc3ccc(C(=O)O)cc3)c2C#N)cc1
Second: CC(C)OC(=O)c1ccc2n1CCCc1cnc(Nc3ccccc3)nc1-2
The growth of the first is higher: 99.1% for the first, 99% for the second.

First: O=S(=O)(O)CCI
Second: O=C1C(=O)c2ccccc2C(O)=C1CCCc1ccc(Oc2ccccc2)cc1
The growth of the first is higher: 100% for the first, 95.7% for the second.

Going from `Nc1nc2c(c3cnccc13)C(c1cccc(Cl)c1)Cc1cnccc1-2` (stereo unspecified) to `Cc1nc2c(nnn2-c2ccccc2)c2nc(-c3ccc(Cl)cc3)oc(=O)c12`, the growth rises from 38.9% to 107%.

Going from `Oc1ccccc1\C=N/N=C/C=C/c1ccccc1` to `CC/C(=N\Nc1nc2ccccc2n1C)c1ccccn1`, the growth falls from 106% to 48.4%.

Going from `COC(=O)c1ccc2[nH]c(O)c(C(=Nc3ccc(N(C)C(=O)CN4CCN(C)CC4)cc3)c3ccc(N)cc3)c2c1` to `Cc1ccc(C(C)C)c(OCc2ccc(C(=O)N/N=C/c3cccc(O)c3O)cc2)c1`, the growth rises from 45.2% to 76.8%.

First: C=C[C@]1(C)C=C2C(=O)[C@@]3(O)OC[C@@]4(CCCC(C)(C)C43O)C2(O)C(O)C1 (stereo partly specified)
Second: c1cc(C2CCCCC2)ccc1OCCCCCCN1CCNCC1
The growth of the first is higher: 90.3% for the first, 51.9% for the second.

Compared with `COc1ccc(/C=C2\CCCC3=C2N=C2SC=NN2C3c2ccc(OC)c(OC)c2)cc1OC` (stereo unspecified), `CCOC(=O)c1c2c(cn1Cc1ccccc1)-c1oncc1CC2` is higher in growth: 86.4% for the first, 91.9% for the second.

First: CC(C)(C)c1ccc(OCCOC(=O)CBr)cc1
Second: C/C(=N\Nc1cccc(Cl)n1)c1ccccn1
The growth of the first is higher: 108% for the first, 58.9% for the second.

Compared with `C/C(=N\Nc1ccc(Cl)cn1)c1ccccn1`, `C/C(=N\Nc1ccc(Cl)cn1)c1ccc2ccccc2n1` is higher in growth: 34.6% for the first, 37.7% for the second.

`C/C=C/C/C=C/[C@H](C)C[C@H](O)[C@@H]1C[C@@H]2O[C@H]2/C=C/[C@@H]2OC(C)(C)O[C@H]2/C=C/C[C@H](C)CC(=O)O1` was tested, and the growth was -18.8% (active).
In the case of `COc1ccc(Cn2cc3c(c2)-c2oncc2CC3)cc1OC`, the growth is reported as 2.04% (active).
With `COC(=O)c1ccc2[nH]c(O)c(C(=Nc3ccc(N(C)C(=O)CN4CCN(C)CC4)cc3)c3cccc(OC)c3)c2c1` the growth was 6.7% (active).
For `COc1ccc(-c2nnc(SCC(=O)Nc3ccc(C(=O)/C=C/c4cc(OC)c(OC)c(OC)c4)cc3)n2-c2ccccc2)cc1OC`, the growth was 4.23% [100 µM] (active).
For `CCc1ccc(C(=Nc2ccc(N(C)C(=O)CN3CCN(C)CC3)cc2)c2c(O)[nH]c3ccc(C(=O)OC)cc23)cc1`, the growth was -48.7% (active).
For `COC(=O)c1ccc2[nH]c(O)c(C(=Nc3ccc(N(C)C(=O)CN4CCN(C)CC4)cc3)c3ccc(C)cc3)c2c1`, the growth was -2.52% (active).
